According to PubChem BioAssay AID2013 (Sanford-Burnham Center for Chemical Genomics, 2009):
The whole screen tested about 290,000 compounds, of which about 370 (0.13%) were called active.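 How the source made its calls: active means spots per cell inhibited over 60%, with over 100 cells counted and total cytoplasm intensity under 500,000; inconclusive means wells with under 100 cells, flagged as likely toxic; inactive means the rest.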 What follows is part of a selection rich in actives, with near analogues and random picks from the rest. Measured potencies and affinities stand elsewhere.

target: G-protein coupled receptor 55 (Homo sapiens) (UniProt Q9Y2T6); assay: inhibition of LPI-stimulated GPR55 beta-arrestin translocation – imaging, U2OS, beta-arrestin-GFP, LPI agonist, primary screen (AID 2013); conditions: LPI antagonism, at 10 µM, active compounds read high;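 further: U2OS cells stably carrying GPR55 and arrestin-GFP stimulated by 5 µM LPI near EC80; imaged beta-arrestin-GFP aggregate spots per cell after agonist stimulation; plate controls were LPI-stimulated DMSO wells for no effect and DMSO wells without LPI for full effect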
Sequence (Q9Y2T6 whole entry, looked up): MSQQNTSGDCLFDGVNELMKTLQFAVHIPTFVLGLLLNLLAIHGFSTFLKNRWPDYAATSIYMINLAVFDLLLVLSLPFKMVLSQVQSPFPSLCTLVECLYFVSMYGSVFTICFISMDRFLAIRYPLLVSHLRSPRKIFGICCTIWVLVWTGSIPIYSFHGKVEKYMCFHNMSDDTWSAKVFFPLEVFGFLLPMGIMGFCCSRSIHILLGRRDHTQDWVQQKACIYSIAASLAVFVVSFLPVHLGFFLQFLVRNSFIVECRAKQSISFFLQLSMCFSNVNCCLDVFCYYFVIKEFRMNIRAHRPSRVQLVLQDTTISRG

inhibition, inactive:
CCc1ccc(CCC(=O)Nc2nccs2)o1 2.3%
Cc1nc(N2CCN(C(=O)c3ccco3)CC2)c2c3c(sc2n1)CCC3 46.7%
CCN(CC)c1ccc(/C=N/n2c(C)nc3ccccc3c2=O)cc1 -7.1%
CC(C)(C)C(=O)COC(=O)c1cc(-c2ccncc2)nc2ccccc12 2.9%
O=C(NCc1ccco1)C(=O)NCC1OCCN1C(=O)c1ccc(Cl)cc1 (stereo not drawn) 2.4%
CNC(=S)NN(c1ccccc1)c1ccccc1 5.4%
CCOC(=O)/C(C#N)=C/c1cn(CCC(=O)O)nc1-c1cccc(Br)c1 1.6%
C/C(=N\Nc1ccc(Cl)c(C(=O)O)c1)c1cccc2ccccc12 -3.2%
COc1ccccc1CN(CC(=O)NCc1ccc(F)cc1)C(=O)c1csnn1 4%
O=C1C(Cc2ccc(Br)cc2)SC(=Nc2ccccc2)N1c1ccccc1 (stereo not drawn) 7.8%
CC(=O)N(c1ccccc1)C1CC(C)N(C(=O)c2ccccc2)c2ccccc21 (stereo not drawn) 13.6%
Cc1cc(C(=O)NN)c(C)o1 1%
COc1ccc(S(=O)(=O)N2CCCOC2CNC(=O)C(=O)NCc2ccccc2F)cc1C (stereo not drawn) 22%
NS(=O)(=O)c1ccc(NC(=S)Nc2ccc(C(=O)N3CCCCC3)cc2)cc1 0.7%
CN(CC(=O)Nc1cccc(F)c1)CC(=O)Nc1ccccc1Oc1ccccc1 2.5%
O=C(O)CNS(=O)(=O)c1ccc(F)cc1 0.5%
CN(/C(=N/S(=O)(=O)c1ccccc1)c1ccccc1)S(=O)(=O)c1ccccc1 5.7%
CC1=CC(=C(C#N)C#N)C=C(C)N1CCN1CCN(C(=O)Nc2cccc(Cl)c2)CC1 3.5%
CCN(CC)CCN(C(=O)c1ccc2c(c1)OCCO2)c1nc2cc(C)cc(C)c2s1 9.6%
COc1ccc(CN(CCC#N)C(=S)NC(=O)c2ccccc2)cc1 21.1%
CC(c1ccc(F)cc1)n1cc(C(=O)NCc2ccccn2)nn1 (stereo not drawn) -1.6%
O=C(NC12CC3CC(CC(C3)C1)C2)c1ccc(-c2ccccc2Cl)o1 -9.4%
CC(C)(C)c1ccc(CN(Cc2ccco2)Cc2nnnn2C2CCCC2)cc1 19.2%
CCOC(=O)Cc1c(Cl)c2ccccc2[nH]c1=O -1.4%
CC(C)(C)OC(=O)CC12CCCCC1NC(=O)O2 (stereo not drawn) -7.6%
Cc1nc2c(oc3ccc(Cl)cc32)c(=O)[nH]1 -10.2%
Cc1ccc(CC(=O)N2CCN(c3ccccn3)CC2)cc1 1.5%
COc1ccc(C(C(=O)NCCC(C)C)N(CCCO)C(=O)c2snc(C(N)=O)c2N)cc1OC (stereo not drawn) 5%
CC(C)CC1(C)NC(=O)N(Cc2cc([N+](=O)[O-])cc3c2OCOC3)C1=O (stereo not drawn) -6.2%

inhibition, active:
c1ccc(CN2CCC(Nc3nc(-c4cccs4)nc4ccccc34)CC2)cc1 84.6%
COc1ccccc1N1CCN(C2=Nc3cccc4cccc2c34)CC1 95.5%
COc1ccc2c(c1)NC(c1ccc(N(C)C)cc1)c1cccn1-2 (stereo not drawn) 67%
O=C(O)CNS(=O)(=O)c1ccc(-c2ccccc2)cc1 75.2%
